Results on five compounds are retold here after PubChem BioAssay.

Activity calls are given as the source filed them.

The nature of assay [1]: small molecules captured by biotinylated probe aFSTL3 – biochemical, small-molecule microarray, fluorescence 635/667, stem cell growth factor project, primary screen (AID 1064).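 Also: measures binding of the biotinylated anti-FSTL3 antibody to printed compounds.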 To be noted: higher = more signal.
Assay [2] can be described thus: binders from COS7 lysate, DM2A8 probe, primary screen, torsin A project, cell lysate, small-molecule microarray, fluorescence 635/667 (AID 1065). As to conditions: higher = more signal, COS7 lysate expressing mutant human TOR1A.
Assay [3] can be described thus: small molecules captured by biotinylated probe aFGF2 – biochemical, small-molecule microarray, fluorescence 635/667, stem cell growth factor project, primary screen (AID 1067).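 Also: measures binding of biotinylated aFGF2 protein to printed compounds on slides; z-score merges feature fluorescence and signal-to-noise across triplicate slides.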 To be noted: higher = more signal.
Assay [4] can be described thus: small molecules captured by biotinylated probe aFGF10 – biochemical, small-molecule microarray, fluorescence 635/667, stem cell growth factor project, primary screen (AID 1071).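 Also: score merges 667 nm spot intensity and signal to noise from triplicate slides.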 To be noted: higher = more signal.
Assay [5] has as its target Neurogenic locus notch homolog protein 2 (Homo sapiens) (UniProt Q04721). Put plainly: small molecules binding Notch2 protein – biochemical, small-molecule microarray, 635 nm fluorescence, stem cell growth factors, primary screen (AID 1073). To be noted: higher = more signal.
The target in assay [6] is Pro-neuregulin-1, membrane-bound isoform (Homo sapiens) (UniProt Q02297). Put plainly: small molecules binding neuregulin-1 protein – biochemical, small-molecule microarray, fluorescence 635/667, psychiatric disease protein project, primary screen (AID 1075).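 Also: score combines 667 nm spot fluorescence with signal to noise.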 To be noted: NRG1 binding, 635 nm fluorescence, higher = more signal.
Chain of Pro-neuregulin-1, membrane-bound isoform (Homo sapiens) (Q02297 whole entry, looked up, the tested form may be a part, canonical isoform): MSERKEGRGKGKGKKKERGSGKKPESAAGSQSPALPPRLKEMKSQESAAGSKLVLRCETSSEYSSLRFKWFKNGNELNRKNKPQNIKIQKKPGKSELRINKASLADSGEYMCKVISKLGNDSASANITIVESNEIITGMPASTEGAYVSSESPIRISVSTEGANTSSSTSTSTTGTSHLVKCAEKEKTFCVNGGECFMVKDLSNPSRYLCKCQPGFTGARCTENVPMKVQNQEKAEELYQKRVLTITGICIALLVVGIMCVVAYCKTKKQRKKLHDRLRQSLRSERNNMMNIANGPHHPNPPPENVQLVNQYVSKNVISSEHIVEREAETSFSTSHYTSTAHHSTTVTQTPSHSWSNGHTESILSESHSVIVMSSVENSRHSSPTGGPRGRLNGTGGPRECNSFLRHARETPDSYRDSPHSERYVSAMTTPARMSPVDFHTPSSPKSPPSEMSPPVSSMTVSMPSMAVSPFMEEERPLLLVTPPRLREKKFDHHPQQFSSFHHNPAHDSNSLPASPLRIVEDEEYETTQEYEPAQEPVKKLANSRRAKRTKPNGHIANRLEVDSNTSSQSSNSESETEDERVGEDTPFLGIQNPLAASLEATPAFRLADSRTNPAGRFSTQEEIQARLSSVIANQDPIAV
Assay [7] relates to Neuregulin-1 EGF-like domain. As to the kind of experiment: small molecules binding NRG1 EGF domain – biochemical, small-molecule microarray, 635 nm fluorescence, primary screen (AID 1081).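 Also: binding of the protein to compounds printed on small-molecule microarray slides.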 To be noted: higher = more signal.
Assay [8] is described as follows: FRG1 expression reporter modulators in myotubes – cell-based, C2C12 myotubes, firefly/Renilla luciferase, luminescence, FRG1 inhibition for FSHD, primary screen (AID 1084). As to conditions: FRG1 promoter luciferase, higher = more signal, called active from +8 up or from −8 down.
Assay [9] in a line: small molecules captured by biotinylated probe aFST – biochemical, small-molecule microarray, fluorescence 635/667, stem cell growth factor project, primary screen (AID 1086).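 Also: score merges 667 nm fluorescence with signal-to-noise of each printed compound spot.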 As to conditions: higher = more signal.
A short description of assay [10]: binders of probe aHhip on microarray, primary screen, stem cell growth factor project, biochemical, small-molecule microarray, fluorescence 635/667 (AID 1087).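 Also: score merges spot fluorescence at 667nm with spot signal to noise ratio.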 To be noted: higher = more signal.
The test system of assay [11] is PRMT1 (protein arginine N-methyltransferase 1). As to the kind of experiment: small molecules binding arginine methyltransferase PRMT1 – biochemical, small-molecule microarray, 635 nm fluorescence, primary screen (AID 1088).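 Also: binding of Prmt1 protein to compounds spotted on small-molecule microarray slides.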 As to conditions: higher = more signal.
Assay [12] can be described thus: growth effects on S. cerevisiae YJM789 – YJM789 clinical isolate, OD600, 24 h, basal, primary screen (AID 1089).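 Also: growth of clinical yeast isolate S. cerevisiae YJM 789 seeded 1000 cells per well; test concentration not given here.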 To be noted: higher = more signal, called active from +8 up or from −8 down.
Assay [13] in a line: S. pombe growth modifiers, basal conditions – strain 972, OD600, 24 h, no modulator, primary screen (AID 1090).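 Also: basal condition with compound alone and no growth modifier present; test concentration not given here.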 As to conditions: S. pombe 972 growth, higher = more signal, called active from +8 up or from −8 down.
Assay [14] in a line: budding yeast growth modifiers under rapamycin – strain BY4716, OD600, 96 h, primary screen (AID 1091). Also: test concentration not given here. As to conditions: S. cerevisiae BY4716 + rapamycin, higher = more signal, called active from +8 up or from −8 down.
For assay [15], the target named is Torsin-1A-interacting protein 2 (Homo sapiens) (UniProt Q8NFQ8). Put plainly: small molecules binding lysate-expressed LULL1 – cell lysate, human LULL1 lysate, 635/667 nm fluorescence, primary screen (AID 1092).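 Also: probe is lysate of COS7 cells overexpressing human LULL1; score merges per-feature 667 nm fluorescence with signal-to-noise.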 To be noted: small-molecule microarray, hLULL1 lysate binding, 635 nm fluorescence; higher = more signal.
Chain of Torsin-1A-interacting protein 2 (Homo sapiens) (Q8NFQ8 whole entry, looked up): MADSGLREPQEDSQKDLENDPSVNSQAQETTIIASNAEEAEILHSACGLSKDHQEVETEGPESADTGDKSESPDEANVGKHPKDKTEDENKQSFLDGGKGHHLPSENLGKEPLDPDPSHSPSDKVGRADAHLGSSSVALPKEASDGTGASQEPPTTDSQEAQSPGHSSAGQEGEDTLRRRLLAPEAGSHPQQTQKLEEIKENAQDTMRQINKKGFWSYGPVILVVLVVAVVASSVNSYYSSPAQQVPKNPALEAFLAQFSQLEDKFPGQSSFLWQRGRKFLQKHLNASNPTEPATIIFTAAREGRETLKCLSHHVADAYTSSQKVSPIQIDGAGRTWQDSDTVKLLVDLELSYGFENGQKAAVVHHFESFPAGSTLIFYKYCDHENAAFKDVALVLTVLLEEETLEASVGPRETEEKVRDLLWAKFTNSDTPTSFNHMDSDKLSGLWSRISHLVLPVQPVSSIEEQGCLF
A short description of assay [16]: optical density change of DRC41 E. coli – strain DRC41, OD650, 24 h, E. coli filamentation project, primary screen (AID 1093).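 Also: MC1000 strain lacking acrAB efflux and sulA so SOS filamentation is blocked; test concentration not given here.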 To be noted: E. coli DRC41 growth, higher = more signal, called active from +8 up or from −8 down.
Assay [17] is described as follows: probe aLefty2 binding to arrayed compounds – biochemical, biotinylated probe, 635/667 nm fluorescence, primary screen (AID 1094).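 Also: score merges spot fluorescence near 667 nm with spot signal-to-noise ratio.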 As to conditions: small-molecule microarray, higher = more signal.
Assay [18] relates to Noggin (protein binding on small-molecule microarray). Put plainly: small molecules binding Noggin protein – biochemical, 635/667 nm fluorescence, primary screen (AID 1095).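 Also: score merges 667 nm feature fluorescence with signal to noise over triplicate slides.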 To be noted: 635 nm fluorescence, higher = more signal.
The target of assay [19] is Neurogenic locus notch homolog protein 3 (Homo sapiens) (UniProt Q9UM47). Put plainly: small molecules binding NOTCH3 protein – biochemical, 635/667 nm fluorescence, primary screen (AID 1096). To be noted: small-molecule microarray, 635 nm fluorescence, higher = more signal.
Chain of Neurogenic locus notch homolog protein 3 (Homo sapiens) (Q9UM47 whole entry, looked up): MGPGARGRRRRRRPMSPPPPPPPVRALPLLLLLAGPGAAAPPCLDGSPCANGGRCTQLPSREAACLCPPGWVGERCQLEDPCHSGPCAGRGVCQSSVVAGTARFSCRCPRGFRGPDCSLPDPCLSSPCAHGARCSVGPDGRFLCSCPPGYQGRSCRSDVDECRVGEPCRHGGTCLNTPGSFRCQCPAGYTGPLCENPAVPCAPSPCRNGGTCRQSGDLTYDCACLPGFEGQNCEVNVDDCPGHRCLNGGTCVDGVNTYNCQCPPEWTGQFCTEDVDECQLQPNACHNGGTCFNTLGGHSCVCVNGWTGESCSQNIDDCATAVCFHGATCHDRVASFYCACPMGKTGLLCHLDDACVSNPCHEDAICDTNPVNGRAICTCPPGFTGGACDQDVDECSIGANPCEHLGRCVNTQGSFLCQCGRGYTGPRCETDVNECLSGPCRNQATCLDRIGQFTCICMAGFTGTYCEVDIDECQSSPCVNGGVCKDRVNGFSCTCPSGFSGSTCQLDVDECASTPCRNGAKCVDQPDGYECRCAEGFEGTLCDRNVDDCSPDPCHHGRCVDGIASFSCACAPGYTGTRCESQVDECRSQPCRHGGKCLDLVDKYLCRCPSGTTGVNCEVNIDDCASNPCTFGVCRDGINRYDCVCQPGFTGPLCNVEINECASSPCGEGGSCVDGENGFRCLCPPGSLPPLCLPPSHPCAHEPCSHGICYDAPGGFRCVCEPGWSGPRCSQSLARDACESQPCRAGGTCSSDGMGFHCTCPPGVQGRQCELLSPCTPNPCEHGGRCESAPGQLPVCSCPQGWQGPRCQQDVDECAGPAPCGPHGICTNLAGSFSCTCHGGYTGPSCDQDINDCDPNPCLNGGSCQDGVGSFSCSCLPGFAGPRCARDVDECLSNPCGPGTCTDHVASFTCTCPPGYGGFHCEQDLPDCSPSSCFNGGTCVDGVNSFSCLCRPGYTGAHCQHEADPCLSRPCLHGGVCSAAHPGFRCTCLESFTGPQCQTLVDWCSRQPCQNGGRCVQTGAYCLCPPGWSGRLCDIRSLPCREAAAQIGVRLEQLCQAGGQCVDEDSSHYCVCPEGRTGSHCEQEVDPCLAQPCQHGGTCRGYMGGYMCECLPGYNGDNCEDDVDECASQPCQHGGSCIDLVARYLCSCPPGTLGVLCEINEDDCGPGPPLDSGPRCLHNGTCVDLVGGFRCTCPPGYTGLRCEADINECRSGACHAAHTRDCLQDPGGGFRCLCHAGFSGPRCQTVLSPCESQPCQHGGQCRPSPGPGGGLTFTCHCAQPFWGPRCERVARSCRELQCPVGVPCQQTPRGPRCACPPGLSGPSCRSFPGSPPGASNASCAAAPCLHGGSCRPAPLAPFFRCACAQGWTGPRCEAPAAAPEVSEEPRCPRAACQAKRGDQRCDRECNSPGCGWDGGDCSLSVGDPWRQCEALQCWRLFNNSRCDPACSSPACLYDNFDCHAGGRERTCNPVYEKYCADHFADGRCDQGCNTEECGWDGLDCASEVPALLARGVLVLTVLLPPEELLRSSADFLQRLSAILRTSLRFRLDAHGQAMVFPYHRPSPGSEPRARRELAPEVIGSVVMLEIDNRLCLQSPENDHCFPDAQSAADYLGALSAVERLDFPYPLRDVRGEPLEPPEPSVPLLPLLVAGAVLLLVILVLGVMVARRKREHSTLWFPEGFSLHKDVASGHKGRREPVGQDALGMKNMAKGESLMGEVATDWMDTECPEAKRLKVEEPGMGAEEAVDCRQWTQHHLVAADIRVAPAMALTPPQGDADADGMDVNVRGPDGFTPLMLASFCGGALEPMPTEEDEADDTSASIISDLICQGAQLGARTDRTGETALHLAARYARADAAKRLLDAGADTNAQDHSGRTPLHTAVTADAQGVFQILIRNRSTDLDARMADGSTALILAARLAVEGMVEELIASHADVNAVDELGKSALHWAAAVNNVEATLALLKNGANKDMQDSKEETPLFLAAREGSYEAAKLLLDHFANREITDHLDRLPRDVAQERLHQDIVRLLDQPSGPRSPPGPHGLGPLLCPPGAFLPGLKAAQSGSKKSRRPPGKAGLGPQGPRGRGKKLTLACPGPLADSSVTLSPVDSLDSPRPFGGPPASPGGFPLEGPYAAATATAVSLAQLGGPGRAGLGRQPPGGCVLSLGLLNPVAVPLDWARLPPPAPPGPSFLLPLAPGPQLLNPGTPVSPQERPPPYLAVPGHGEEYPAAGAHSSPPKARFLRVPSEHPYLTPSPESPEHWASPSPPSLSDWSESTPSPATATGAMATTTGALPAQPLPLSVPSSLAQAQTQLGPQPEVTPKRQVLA
Assay [20] can be described thus: probe aEGFR binding to arrayed compounds – biochemical, biotinylated probe, 635/667 nm fluorescence, primary screen (AID 1097).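 Also: probe is a biotinylated anti-EGFR antibody binding compounds printed on slides; score combines fluorescence near 667 nm and signal to noise of each spot.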 As to conditions: small-molecule microarray, higher = more signal.

As for `O=C1O[C@H](c2ccccc2)[C@H](c2ccccc2)N2[C@H]1[C@@H](C(=O)Nc1nc3ccccc3s1)[C@]1(C(=O)Nc3ccc(C#CCCO)cc31)[C@H]2c1ccc(O)cc1`, the composite z-score is -0.309 in assay [1]; 0.931 in assay [2]; -0.0074 in [3]; 1.01 in assay [4]; 0.947 in assay [5]; 1.2 in assay [6]. Also, the composite z-score was 1.27 in assay [7]; 0.652 in [9]; -0.0581 in [10]; 1.55 in [11]; 2.39 in assay [15]; 0.0769 in assay [17]. Besides, the figures for the composite z-score in [18], in assay [19] and in assay [20] were 0.744, 1.13 and 0.346, respectively. Moreover, the z-score in [8] is 0.912 (inactive); in [12] it was 0.758 (inactive); in assay [13] it was 0.936 (inactive); in [14], 1.14 (inactive); in assay [16] it was -0.672 (inactive).
On to `COCC1=C2[C@@H](CCc3ccccc3)OB(O)C[C@@H]2[C@@H]2C(=O)C=CC(=O)[C@@H]2C1`, for which the composite z-score in assay [1] is -0.265; in assay [2], 0.42; in assay [3], -0.051; in assay [4], 0.328; in assay [5] it was 0.386; in [6], 0.404. In addition, the composite z-score was 0.952 in assay [7]; 0.182 in [9]; -0.0708 in assay [10]; 1.57 in [11]; 1.32 in [15]; -0.143 in [17]. For the same compound, the composite z-score in assay [18] is 0.883; in assay [19], 1.12; in assay [20], -0.106. Also, the z-score in [8] is -0.632 (inactive); in [12] it was 0.506 (inactive); in assay [13] it was -2.86 (inactive); in assay [14], -0.288 (inactive); in assay [16], -0.224 (inactive).
In the case of `O=C1O[C@@H](c2ccccc2)[C@@H](c2ccccc2)N2[C@@H](c3ccc(OCCO)cc3)[C@]3(C(=O)Nc4ccccc43)[C@@H](C(=O)O)[C@H]12`, the composite z-score in [1] was 0.161; in assay [2], 0.144; in assay [3], -0.0336; in assay [4], 1.02; in assay [5] it was 0.381; in assay [6], 1.5. Besides, the composite z-score in assay [7] was 1.45; in assay [9], 0.0284; in [10], -0.407; in assay [11], 0.194; in assay [15] it was 3.09; in [17] it was 0.176. The composite z-score in assay [18] was -0.179; in assay [19], -0.239; in [20], 0.247. For the same compound, the z-score was -0.0089 (inactive) in assay [8]; 0.264 (inactive) in assay [12]; -0.272 (inactive) in [13]; -0.219 (inactive) in assay [14]; 0.852 (inactive) in [16].
Regarding `[N-]=[N+]=Nc1ccccc1[C@H]1OC(c2ccc(OCCCO)cc2)=N[C@@]1(CCS(=O)(=O)c1ccccc1)C(=O)NCCN1CCOCC1`, the composite z-score in [1] amounted to 0.052; in assay [2] it was 0.0825; in assay [3] it was 0.115; in assay [4] it was 0.839; in assay [5], 1.28; in [6], 1.35. The composite z-score in assay [7] is 1.12; in assay [9], 1.58; in [10], -0.166; in assay [11], 1.55; in assay [15], 3.3; in [17], 0.414. The composite z-score stood at 0.55 in assay [18], 0.839 in assay [19] and 0.154 in assay [20]. Also, the z-score is 5.72 (inactive) in assay [8]; 0.299 (inactive) in assay [12]; 1.13 (inactive) in [13]; 0.683 (inactive) in assay [14]; 0.17 (inactive) in assay [16].
With `COc1ccc(C(O)C2C=CC3C(=O)N(c4ccccc4)C(=O)C3N2Nc2ccc([N+](=O)[O-])cc2)cc1` (stereo not given), the composite z-score was 0.928 in assay [1]; -0.0823 in assay [2]; 0.25 in assay [3]; 0.935 in [4]; 1.64 in assay [5]; 0.546 in [6]. Also, the composite z-score was 1.16 in assay [7]; 1.18 in assay [9]; -0.149 in assay [10]; 1.11 in [11]; 3.09 in assay [15]; 0.432 in assay [17]. The composite z-score in assay [18] is 0.0062; in assay [19] it was 1.1; in assay [20], 0.239. Also, the z-score is -1 (inactive) in assay [8]; 0.137 (inactive) in assay [12]; 1.4 (inactive) in assay [13]; 3.22 (inactive) in [14]; -0.909 (inactive) in assay [16].
